Laboratory results: PubChem BioAssay (EPA / NIEHS)
Inconclusive results are not listed. Activity calls are given as the source filed them. Rule for the calls, unless noted: active = hit-call score of the fitted dose curve at least 0.9, where 1 is the maximum; inactive = score below 0.9.

How the values were obtained:
[1] = target: human RAR-related Orphan Receptor gamma (RORg), RORC (gene 6097) (UniProt P51449); assay: ATG_RORg_TRANS: Attagene TRANS-FACTORIAL HepG2 Assay for human RAR-related Orphan Receptor gamma (RORg) (AID 2283011; active = hit-call score of the fitted dose curve at least 0.9, where 1 is the maximum)
How it was run: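 Activity is scored as increase in GAL4-UAS reporter mRNA over DMSO, detected by fluorescent RT-PCR and capillary electrophoresis in HepG2 cells transiently expressing a RORg-Gal4 chimera, 24 h after dosing.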

[2] = target: human Retinoid X Receptor beta (RXRb), RXRB (gene 6257) (UniProt P28702); assay: ATG_RXRb_TRANS: Attagene TRANS-FACTORIAL HepG2 Assay for human Retinoid X Receptor beta (RXRb) (AID 2283013; active = hit-call score of the fitted dose curve at least 0.9, where 1 is the maximum)
How it was run: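 Read-out: reporter mRNA induction via RT-PCR plus capillary electrophoresis fluorescence, analysed as signal increase relative to DMSO. Cells were human HepG2, transiently transfected with GAL4-UAS reporter constructs and chimeric receptor-Gal4 fusions, dosed for 24 h.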

[3] = read-out: E-selectin (Homo sapiens) (UniProt P16581); assay: BSK_3C_Eselectin: BioMAP Diversity Plus: 3C Assay for Eselectin Biomarker Activity (AID 2283015); settings: primary human endothelial cells (HUVEC); actives raise or lower the signal
How it was run: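 Human vascular endothelium from umbilical vein is exposed to test chemicals for 24 h. E-selectin levels are read by ELISA and compared with DMSO controls.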

[4] = read-out: Interleukin-1 alpha (IL1a), IL1A (gene 3552); assay: BSK_BE3C_IL1a: BioMAP Diversity Plus: BE3C Assay for Interleukin-1 alpha (IL1a) Biomarker Activity (AID 2283016); settings: primary human bronchial epithelial cells; actives raise or lower the signal
How it was run: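 ELISA read-out of IL-1a from human lung bronchial epithelial primary cells, 24 h post-dose. Gain or loss of signal fitted relative to DMSO negative control.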

[5] = read-out: Monocyte Chemoattractant Protein-1 (MCP1), CCL2 (gene 6347); assay: BSK_3C_MCP1: BioMAP Diversity Plus: 3C Assay for Monocyte Chemoattractant Protein-1 (MCP1) Biomarker Activity (AID 2283017); settings: primary human endothelial cells (HUVEC); actives raise or lower the signal
How it was run: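 Endothelial cells from human umbilical vein are dosed with chemical, cultured 24 h, then assayed for MCP-1 by ELISA; both increases and decreases are modelled against DMSO controls.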

[6] = read-out: Monocyte Chemoattractant Protein-1 (MCP1), CCL2 (gene 6347); assay: BSK_4H_MCP1: BioMAP Diversity Plus: 4H Assay for Monocyte Chemoattractant Protein-1 (MCP1) Biomarker Activity (AID 2283018); settings: primary human endothelial cells (HUVEC); actives raise or lower the signal
How it was run: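 HUVEC primary cells, 24 h post-dose, MCP-1 by ELISA. Gain or loss of signal fitted bidirectionally vs DMSO baseline. Cytotoxicity: SRB stain (0.1% after 10% TCA fixation), read 560 nm, parallel cultures.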

[7] = read-out: Human Leukocyte Antigen - DR isotype (HLADR), HLA-DRA (gene 3122); assay: BSK_3C_HLADR: BioMAP Diversity Plus: 3C Assay for Human Leukocyte Antigen - DR isotype (HLADR) Biomarker Activity (AID 2283019); settings: primary human endothelial cells (HUVEC); actives raise or lower the signal
How it was run: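 Endothelial cells from human umbilical vein are treated with test chemical; after 24 h, HLA-DR levels are measured by ELISA. Data are fitted in both directions using DMSO as the baseline.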

[8] = read-out: Interleukin-8 (IL8), CXCL8 (gene 3576); assay: BSK_3C_IL8: BioMAP Diversity Plus: 3C Assay for Interleukin-8 (IL8) Biomarker Activity (AID 2283020); settings: primary human endothelial cells (HUVEC); actives raise or lower the signal
How it was run: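 HUVEC, 3C stimulation; 24 h compound exposure; IL-8 read by ELISA; gain or loss of signal fitted relative to DMSO control.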

[9] = read-out: Monokine induced gamma interferon (MIG), CXCL9 (gene 4283); assay: BSK_3C_MIG: BioMAP Diversity Plus: 3C Assay for Monokine induced gamma interferon (MIG) Biomarker Activity (AID 2283021); settings: primary human endothelial cells (HUVEC); actives raise or lower the signal
How it was run: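 HUVEC, 3C system; 24 h chemical exposure; MIG by ELISA; bidirectional fit vs DMSO baseline.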

[10] = BSK_3C_SRB: Viability Assessment in the BioMAP Diversity Plus: 3C Assay (AID 2283023); settings: primary human endothelial cells (HUVEC);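 note: cells read 24 h after compound dosing; fitted both ways against DMSO so a hit may be signal rise or drop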
How it was run: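 Cells were dosed with chemical, cultured 24 h, fixed with 10% TCA, stained with 0.1% SRB and read at 560 nm. Human umbilical vein endothelium was used; DMSO served as negative control and baseline.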

[11] = read-out: Matrix Metallopeptidase 1 (MMP1), MMP1 (gene 4312); assay: BSK_BE3C_MMP1: BioMAP Diversity Plus: BE3C Assay for Matrix Metallopeptidase 1 (MMP1) Biomarker Activity (AID 2283024); settings: primary human bronchial epithelial cells; actives raise or lower the signal
How it was run: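 ELISA read-out of MMP1 in human lung bronchial epithelial primary cultures, 24 h post-dose; bidirectional curve fit vs DMSO baseline, gain or loss of signal scored.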

[12] = BSK_3C_Vis: BioMAP Diversity Plus: 3C Assay for Morphology Visualization (AID 2283025); settings: primary human endothelial cells (HUVEC);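 note: fitted both ways so gain or loss versus DMSO counts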;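 for AC50: light microscopy image of cell morphology used as background control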
How it was run: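 HUVEC, 3C system; light microscopy of morphology at 24 h post-dose. Bidirectional fit vs DMSO baseline. Secondary readout, background-control function.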

[13] = read-out: Pselectin, SELP (gene 6403); assay: BSK_4H_Pselectin: BioMAP Diversity Plus: 4H Assay for Pselectin Biomarker Activity (AID 2283026); settings: primary human endothelial cells (HUVEC); actives raise or lower the signal
How it was run: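 HUVEC, 24 h chemical exposure; P-selectin read by ELISA. Bidirectional curve fit vs DMSO baseline; gain or loss of signal scored.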

[14] = BSK_BE3C_SRB: Viability Assessment in the BioMAP Diversity Plus: BE3C Assay (AID 2283028); settings: primary human bronchial epithelial cells;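 for AC50: fitted both ways so AC50 may mark signal gain or loss versus DMSO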
How it was run: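 Overt cytotoxicity was assessed as total protein in confluent human primary bronchial epithelial cultures 24 h after chemical addition, using 0.1% sulforhodamine B staining read at 560 nm.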

[15] = read-out: Thrombomodulin, THBD (gene 7056); assay: BSK_3C_Thrombomodulin: BioMAP Diversity Plus: 3C Assay for Thrombomodulin Biomarker Activity (AID 2283029); settings: primary human endothelial cells (HUVEC); actives raise or lower the signal
How it was run: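 HUVEC, 3C conditions; compound 24 h; thrombomodulin by ELISA; bidirectional curve fit vs DMSO baseline; parallel SRB total-protein staining for cytotoxicity.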

[16] = read-out: Urokinase-type plasminogen activator receptor (uPAR), PLAUR (gene 5329); assay: BSK_4H_uPAR: BioMAP Diversity Plus: 4H Assay for Urokinase-type plasminogen activator receptor (uPAR) Biomarker Activity (AID 2283030); settings: primary human endothelial cells (HUVEC); actives raise or lower the signal
How it was run: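 Chemicals are dosed onto human vascular endothelial primary cells (umbilical vein). After 24 h, uPAR is read by ELISA. Gain or loss of signal is fitted relative to DMSO.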

[17] = target: Retinoic acid receptor RXR-alpha (Homo sapiens) (UniProt P19793); assay: ATG_RXRa_TRANS: Attagene TRANS-FACTORIAL HepG2 Assay for human Retinoid X Receptor alpha (RXRa) (AID 2283012; active = hit-call score of the fitted dose curve at least 0.9, where 1 is the maximum)
How it was run: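 Read-out: fluorescent reporter-transcript fragments quantified by capillary electrophoresis after RT-PCR. Transiently transfected HepG2 cells carrying GAL4-UAS reporters and NR-GAL4 chimeras were exposed to chemical for 24 h; activity scored as increase over DMSO.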

[18] = BSK_4H_SRB: Viability Assessment in the BioMAP Diversity Plus: 4H Assay (AID 2283027); settings: primary human endothelial cells (HUVEC);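 note: cells exposed to compound for 24 h before staining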;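 for AC50: curves fitted both ways versus DMSO so AC50 may be loss or gain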
How it was run: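 Cytotoxicity readout: sulforhodamine B (0.1%) staining of total protein after 10% TCA fixation, measured at 560 nm in human umbilical vein endothelium at 24 h. DMSO set the baseline; fitting was bidirectional.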

[19] = target: human Thyroid Receptor alpha (THRa1), THRA (gene 7067) (UniProt P10827); assay: ATG_THRa1_TRANS: Attagene TRANS-FACTORIAL HepG2 Assay for human Thyroid Receptor alpha (THRa1) (AID 2283014; active = hit-call score of the fitted dose curve at least 0.9, where 1 is the maximum)
How it was run: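 First, HepG2 cells receive multiple GAL4-UAS reporter units and the chimeric receptor. They are then dosed for 24 h, after which RNA is reverse-transcribed, amplified, labelled, HpaI-cut and sized by capillary electrophoresis; gain relative to DMSO is scored.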

[20] = target: human Vitamin D Receptor (VDR), VDR (gene 7421) (UniProt P11473); assay: ATG_VDR_TRANS: Attagene TRANS-FACTORIAL HepG2 Assay for human Vitamin D Receptor (VDR) (AID 2283022; active = hit-call score of the fitted dose curve at least 0.9, where 1 is the maximum)
How it was run: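 Fluorescence of labelled reporter cDNA fragments, resolved by capillary electrophoresis, gives mRNA induction after 24 h treatment of HepG2 cells carrying transfected Gal4-fusion reporter units. Activity is fitted in the positive direction with DMSO as baseline.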

Measured: AC50

E-selectin (Homo sapiens), sequence (P16581 whole entry, looked up): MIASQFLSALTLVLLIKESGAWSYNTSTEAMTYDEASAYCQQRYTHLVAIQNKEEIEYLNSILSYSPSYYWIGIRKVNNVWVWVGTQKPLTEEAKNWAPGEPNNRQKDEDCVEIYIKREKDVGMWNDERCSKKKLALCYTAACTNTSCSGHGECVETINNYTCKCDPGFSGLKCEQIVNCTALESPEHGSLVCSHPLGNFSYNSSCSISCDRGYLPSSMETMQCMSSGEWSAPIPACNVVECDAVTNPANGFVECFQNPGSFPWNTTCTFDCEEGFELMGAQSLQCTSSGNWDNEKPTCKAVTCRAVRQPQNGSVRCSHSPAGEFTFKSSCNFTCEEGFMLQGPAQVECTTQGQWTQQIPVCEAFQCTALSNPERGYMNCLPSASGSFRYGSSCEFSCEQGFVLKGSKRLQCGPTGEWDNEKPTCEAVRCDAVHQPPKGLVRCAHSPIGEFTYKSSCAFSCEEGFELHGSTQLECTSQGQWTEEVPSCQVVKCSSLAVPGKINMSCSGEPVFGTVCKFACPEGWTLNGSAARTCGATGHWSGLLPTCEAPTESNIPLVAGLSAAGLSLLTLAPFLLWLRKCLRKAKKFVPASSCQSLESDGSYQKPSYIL
human Vitamin D Receptor (VDR), VDR (gene 7421), sequence (P11473 whole entry, looked up, the tested form may be a part): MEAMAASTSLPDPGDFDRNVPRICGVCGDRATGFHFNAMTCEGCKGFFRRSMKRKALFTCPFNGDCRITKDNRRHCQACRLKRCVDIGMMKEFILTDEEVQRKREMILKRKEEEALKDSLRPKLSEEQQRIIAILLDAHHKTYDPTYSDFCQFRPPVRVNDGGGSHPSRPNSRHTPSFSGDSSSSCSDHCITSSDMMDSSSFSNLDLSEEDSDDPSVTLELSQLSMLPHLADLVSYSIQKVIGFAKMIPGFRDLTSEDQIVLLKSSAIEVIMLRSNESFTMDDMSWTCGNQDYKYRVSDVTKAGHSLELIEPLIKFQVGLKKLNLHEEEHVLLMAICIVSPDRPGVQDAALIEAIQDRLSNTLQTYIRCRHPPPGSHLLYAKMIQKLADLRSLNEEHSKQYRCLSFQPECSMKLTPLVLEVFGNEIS
human Retinoid X Receptor beta (RXRb), RXRB (gene 6257), sequence (P28702 whole entry, looked up, the tested form may be a part): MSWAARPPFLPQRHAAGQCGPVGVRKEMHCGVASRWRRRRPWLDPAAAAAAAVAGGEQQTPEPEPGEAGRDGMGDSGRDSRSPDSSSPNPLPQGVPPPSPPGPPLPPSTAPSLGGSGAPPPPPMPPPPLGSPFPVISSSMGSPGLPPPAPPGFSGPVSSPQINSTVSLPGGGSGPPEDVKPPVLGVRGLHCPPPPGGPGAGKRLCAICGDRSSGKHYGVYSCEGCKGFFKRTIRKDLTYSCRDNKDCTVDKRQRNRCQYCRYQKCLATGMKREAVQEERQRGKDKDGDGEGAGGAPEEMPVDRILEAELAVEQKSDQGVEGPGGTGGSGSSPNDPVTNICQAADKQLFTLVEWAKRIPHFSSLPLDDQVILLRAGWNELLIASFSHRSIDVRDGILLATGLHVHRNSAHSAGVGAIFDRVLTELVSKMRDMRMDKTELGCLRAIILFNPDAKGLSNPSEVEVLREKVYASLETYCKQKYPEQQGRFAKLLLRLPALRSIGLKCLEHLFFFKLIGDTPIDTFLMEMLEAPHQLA
Retinoic acid receptor RXR-alpha (Homo sapiens), sequence (P19793 whole entry, looked up, the tested form may be a part): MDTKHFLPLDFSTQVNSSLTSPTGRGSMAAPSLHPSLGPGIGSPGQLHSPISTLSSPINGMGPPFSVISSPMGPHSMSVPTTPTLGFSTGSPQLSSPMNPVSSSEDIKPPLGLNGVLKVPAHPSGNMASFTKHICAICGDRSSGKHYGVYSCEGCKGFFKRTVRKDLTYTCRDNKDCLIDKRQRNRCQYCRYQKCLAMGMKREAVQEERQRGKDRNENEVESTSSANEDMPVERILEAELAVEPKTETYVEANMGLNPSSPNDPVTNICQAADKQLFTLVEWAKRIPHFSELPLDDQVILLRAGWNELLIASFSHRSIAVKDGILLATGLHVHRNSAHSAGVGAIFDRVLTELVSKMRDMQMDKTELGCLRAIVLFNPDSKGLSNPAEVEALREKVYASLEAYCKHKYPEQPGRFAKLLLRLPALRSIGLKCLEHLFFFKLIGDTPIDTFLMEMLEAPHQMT
human RAR-related Orphan Receptor gamma (RORg), RORC (gene 6097), sequence (P51449 whole entry, looked up, the tested form may be a part): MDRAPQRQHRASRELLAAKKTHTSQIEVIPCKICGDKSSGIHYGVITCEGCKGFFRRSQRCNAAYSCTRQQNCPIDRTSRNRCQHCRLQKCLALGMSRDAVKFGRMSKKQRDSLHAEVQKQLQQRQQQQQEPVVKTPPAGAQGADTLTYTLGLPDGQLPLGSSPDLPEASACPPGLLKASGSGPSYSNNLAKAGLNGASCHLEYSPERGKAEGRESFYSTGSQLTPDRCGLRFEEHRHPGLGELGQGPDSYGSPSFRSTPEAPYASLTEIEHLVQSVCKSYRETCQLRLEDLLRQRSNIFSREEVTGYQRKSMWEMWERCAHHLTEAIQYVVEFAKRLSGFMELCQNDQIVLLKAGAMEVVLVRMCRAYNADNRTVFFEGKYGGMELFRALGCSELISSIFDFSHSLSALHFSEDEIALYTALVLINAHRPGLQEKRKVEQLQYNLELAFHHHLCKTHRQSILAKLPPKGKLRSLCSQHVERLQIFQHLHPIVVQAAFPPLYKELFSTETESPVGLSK
human Thyroid Receptor alpha (THRa1), THRA (gene 7067), sequence (P10827 whole entry, looked up, the tested form may be a part): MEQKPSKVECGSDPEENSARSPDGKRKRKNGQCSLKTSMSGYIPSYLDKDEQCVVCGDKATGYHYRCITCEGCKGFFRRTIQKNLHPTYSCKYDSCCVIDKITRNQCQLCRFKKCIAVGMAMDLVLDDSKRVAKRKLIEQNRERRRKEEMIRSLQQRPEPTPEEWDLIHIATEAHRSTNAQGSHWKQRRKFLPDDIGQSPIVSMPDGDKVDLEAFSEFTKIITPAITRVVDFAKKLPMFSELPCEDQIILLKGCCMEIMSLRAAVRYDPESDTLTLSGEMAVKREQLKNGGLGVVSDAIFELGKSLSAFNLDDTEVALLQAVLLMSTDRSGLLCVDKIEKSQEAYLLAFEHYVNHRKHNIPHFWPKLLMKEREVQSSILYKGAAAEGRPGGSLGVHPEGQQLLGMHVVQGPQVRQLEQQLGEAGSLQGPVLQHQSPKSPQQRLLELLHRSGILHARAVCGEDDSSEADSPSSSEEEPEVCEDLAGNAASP

CCCCC(C#N)(Cn1cncn1)c1ccc(Cl)cc1 (stereo not given)
active: [12] 9.8 µM
not listed: [17] | [18] | [19] | [20]
inactive: all other assays above

CCOP(=O)(OCC)Oc1nc(Cl)c(Cl)cc1Cl
active: [7] 24.6 µM | [8] 20 µM | [10] 28.8 µM | [12] 16.3 µM | [13] 18.5 µM | [18] 12.4 µM | [14] 4.23 µM | [16] 12 µM
not listed: [19] | [20]
inactive: all other assays above

CC(C)N1C(=O)N(c2ccccc2)CSC1=NC(C)(C)C
inactive: [1] | [17] | [19] | [4] | [9] | [15]
active: [3] 16 µM | [5] 31.3 µM | [6] 30.4 µM | [7] 31.8 µM | [8] 25.4 µM | [10] 27.2 µM | [11] 25.8 µM | [12] 16.3 µM | [13] 31.2 µM | [14] 27.8 µM | [16] 31.7 µM

CCOP(=S)(OCC)Oc1nc(Cl)n(C(C)C)n1
active: [15] 3.97 µM
not listed: [17]
inactive: all other assays above

O=P(O)(O)CCCl
not listed: [17] | [18] | [19] | [20]
inactive: all other assays above

CNC(=O)N(C)c1nnc(C(C)(C)C)s1
not listed: [2] | [19]
inactive: all other assays above

CSC(=O)c1c(C(F)F)nc(C(F)(F)F)c(C(=O)SC)c1CC(C)C
active: [2] 15.1 µM | [5] 31.2 µM | [6] 20 µM | [7] 31.1 µM | [8] 32.4 µM | [10] 14.6 µM | [11] 6.22 µM | [12] 13.7 µM | [13] 15 µM | [14] 16.8 µM
inactive: [1] | [3] | [4] | [9] | [20] | [15]
